In PubChem BioAssay:
Unmarked numbers belong to inactive results. Active and inactive are the calls of the source.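 The calls were made as follows: active = inhibition above 50%; inactive = the rest.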

Assay: HepG2 cytotoxicity, primary screen, cytotoxicity control for P. falciparum antimalarial project, cell-based, ATP luminescence (AID 2303);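 also: 0% = DMSO wells and 100% = digitonin-killed cells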
Conditions: HepG2 viability, 24-48 h, at 10 µM, active compounds read high

Which inhibition does the source give for `O=C(Cc1ccc(Nc2nccc(Nc3cccc4[nH]ncc34)n2)cc1)Nc1ccc(C(F)(F)F)cc1` here?
The inhibition was 12%.

With `Cc1ccc(S(=O)(=O)Nc2ccc(Nc3nccc(Nc4cccc5[nH]ncc45)n3)cc2)cc1` as the compound, how does the inhibition read?
The inhibition was 57% (active).

For `CCN(CC)CCNc1nccc(N(C)c2ccc(NC(=O)Nc3cc(C(F)(F)F)ccc3F)cc2)n1`, which inhibition is on record?
Its inhibition is 74% (active).

Which inhibition does the source give for `N#Cc1cnc(Nc2ccc(Oc3ccccc3)cc2)nc1Nc1cccc(S(N)(=O)=O)c1` here?
Its inhibition is 74% (active).

With `CN(c1ccc(NC(=O)Nc2cc(C(C)(C)C)on2)cc1)c1ccnc(NCCN2CCOCC2)n1` as the compound, how does the inhibition read?
The inhibition was 51% (active).

For `O=C(O)c1cccnc1Sc1ccc(Cl)cc1`, which inhibition is on record?
The inhibition was 5%.

With `C#CCNC(=O)c1ccc(-c2ccnc(Nc3cccc(CCCN4CCOCC4)c3)n2)s1` as the compound, how does the inhibition read?
The inhibition was 54% (active).

Which inhibition does the source give for `C(=N\Nc1nccc2sc(-c3ccccc3)cc12)/c1cccnc1` here?
The inhibition was -9%.

For `CC(=O)c1ccc(NC(=O)Nc2ccc(N(C)c3ccnc(Nc4cccc(CS(C)(=O)=O)c4)n3)cc2)cc1`, which inhibition is on record?
Its inhibition is 86% (active).

Which inhibition does the source give for `COc1c(CN2CCOCC2)cccc1-c1cc2c(-c3ccc(C(=O)O)c(C(C)C)c3)ccnc2[nH]1` here?
Its inhibition is 44%.

Which inhibition does the source give for `CN(C)CC(O)COc1ccc(Nc2ncc([N+](=O)[O-])c(Nc3ccccc3O)n2)cc1` (centres undefined) here?
Its inhibition is 47%.

With `CS(=O)(=O)Cc1cccc(Nc2ncc(Cl)c(Nc3cccnc3C(N)=O)n2)c1` as the compound, how does the inhibition read?
The inhibition was 56% (active).

Which inhibition does the source give for `N#CCc1ccc(Nc2nccc(Nc3ccc(Oc4ccccc4)cc3)n2)cc1` here?
Its inhibition is -1%.

Which inhibition does the source give for `CCN(CC)CCCNc1nccc(N(C)c2ccc(NC(=O)Nc3cc(C(F)(F)F)ccc3F)cc2)n1` here?
The inhibition was 96% (active).
